Source: PubChem BioAssay (NCATS)
Inconclusive results are not listed. Activity calls are given as the source filed them. Calls come from the whole dose curve; as a rule, active = well fitted inhibition curve with a large enough effect; inconclusive = small, poorly fitted or top-dose-only effect; inactive = flat fitted curve, though single readings scatter. Bridge positions count the residues as written; N and C are the ends. Square brackets hold non-standard residues; d marks the D form. Peptide text beside a SMILES is read from it. * marks the point of attachment. Octanoyl(6-Me) = CCC(C)CCCCC(=O)*; Dab = NCC[CH](N)C(=O)O

How the values were obtained:
Assay in all cases: qHTS profiling for inhibitors of Plasmodium falciparum proliferation (AID 504749); note: nearly all actives have a fitted effect of over 60% in size
Settings in all cases: P. falciparum in erythrocytes, SYBR Green DNA, 72 h; series mostly up to 28.7 µM
CP260 = test system: CP260
Summary of the method: (§1)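 Infected RBCs, 0.3% parasitemia/2.5% Hct final; cpd 72 h, 37 C, 5% CO2; lysis buffer with saponin/triton/SYBR Green I, o/n RT dark; FI 485/535; norm. to artemisinin (0.29 uM) and DMSO.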

CP262 = test system: CP262
Summary of the method: as §1

CP266 = test system: CP266
Summary of the method: as §1

CP268 = test system: CP268
Summary of the method: as §1

CP269 = test system: CP269
Summary of the method: as §1

CP286 = test system: CP286
Summary of the method: as §1

CP291 = test system: CP291
Summary of the method: as §1

CP297 = test system: CP297
Summary of the method: as §1

CP305 = test system: CP305
Summary of the method: as §1

CP315 = test system: CP315
Summary of the method: as §1

CP325 = test system: CP325
Summary of the method: as §1

CP329 = test system: CP329
Summary of the method: as §1

CP335 = test system: CP335
Summary of the method: as §1

DFO2036 = test system: DFO2036
Summary of the method: as §1

DIV14 = test system: DIV14
Summary of the method: as §1

DIV17 = test system: DIV17
Summary of the method: as §1

DIV30 = test system: DIV30
Summary of the method: as §1

Dd2 = test system: Dd2
Summary of the method: as §1

ECU = test system: ECU
Summary of the method: as §1

FAB9 = test system: FAB9
Summary of the method: as §1

GB4 = test system: GB4
Summary of the method: as §1

HB3 = test system: HB3
Summary of the method: as §1

ICS = test system: ICS
Summary of the method: as §1

JCK = test system: JCK
Summary of the method: as §1

N140 = test system: N140
Summary of the method: as §1

P94_40 = test system: P94_40
Summary of the method: as §1

PC15 = test system: PC15
Summary of the method: as §1

PC26 = test system: PC26
Summary of the method: as §1

PC49 = test system: PC49
Summary of the method: as §1

SC27B = test system: SC27B
Summary of the method: as §1

TAB109 = test system: TAB109
Summary of the method: as §1

W2 = test system: W2
Summary of the method: as §1

Measured: Potency

CCC(C)CCCCC(=O)NC(CCN)C(=O)NC(C(=O)NC(CCN)C(=O)NC1CCNC(=O)C(C(C)O)NC(=O)C(CCN)NC(=O)C(CCN)NC(=O)C(CC(C)C)NC(=O)C(Cc2ccccc2)NC(=O)C(CCN)NC1=O)C(C)O (configuration not stated) ({Octanoyl(6-Me)}-[Dab]T[Dab][Dab][Dab]FL[Dab][Dab]T; lactam 4-C; configuration not given here)
inactive: CP260 | CP262 | CP266 | CP268 | CP269 | CP286 | CP291 | CP297 | CP305 | CP315 | CP325 | CP329 | CP335 | DFO2036 | DIV14 | DIV17 | DIV30 | Dd2 | ECU | FAB9 | GB4 | HB3 | ICS | JCK | N140 | P94_40 | PC15 | PC26 | PC49 | SC27B | TAB109 | W2
